Screening data as filed in PubChem.
G9a inh: inhibitors of human histone lysine methyltransferase G9a; G9a H3K9 monomethylation, AlphaScreen, 2 h; Potency, µM (series often up to 102 µM), hits mostly inhibitors; 350,000 compounds, 8.8% hits; further: nearly all actives have a fitted effect of over 75% in size
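AlphaScreen detection with an anti-monomethyl H3K9 antibody quantified product after a 2 h room-temperature reaction containing 500 nM biotinylated H3K9 peptide, 20 µM SAM and 20 nM enzyme, which had been preincubated 15 min with compound.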
HP1b chromo inh: inhibitors of HP1-beta chromodomain binding to methylated histone tails. P83916. 390,000 compounds, 0.56% hits. Potency, µM (doses to about 114 µM), most hits filed as inhibitors. AlphaScreen HP1-beta / biotin-H3K9me3 peptide binding; further: nearly all actives have a fitted effect of over 70% in size
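Compound inhibition of the preformed complex between 50 nM HP1-beta and 50 nM biotinylated H3K9me3 peptide was read by AlphaScreen. Buffer was PBS pH 7.4 with 0.01% Tween-20. Incubations ran 30 min at room temperature, with 10 ug/mL donor/acceptor beads.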
BAZ2B block: inhibitors of human BAZ2B bromodomain; 360,000 compounds, 4.4% hits; Potency, µM (series often up to 114 µM), hits mostly inhibitors; AlphaScreen BAZ2B-H3K14Ac peptide displacement; further: nearly all actives have a fitted effect of over 60% in size
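AlphaScreen displacement of biotin-H3(5-23)K14Ac peptide (50 nM final) from BAZ2B (50 nM final) in PBS pH 7.4, 0.01% Tween-20; complex preformed 30 min RT, then compounds (top 110 uM) 30 min RT, beads 20 min dark.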
L3MBTL1 inh: inhibitors of human L3MBTL1. Q9Y468. AlphaScreen L3MBTL1–H3K9me1 peptide binding. Potency, µM (top dose mostly 57.1 µM), hits mostly inhibitors. 230,000 compounds, 0.66% hits; further: nearly all actives have a fitted effect of over 60% in size
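Read-out is AlphaScreen signal from streptavidin donor and nickel chelate acceptor beads (10 ug/mL final each) bridging L3MBTL1 (50 nM) and biotinylated K9-monomethylated H3(1-15) peptide (75 nM), after 30 min compound exposure at room temperature.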
Sfp PPTase inh: blocks B. subtilis Sfp PPTase activity; 310,000 compounds, 3.5% hits; Q9F4F7; Biochemical Sfp PPTase activity, qHTS; Potency, µM, actives largely listed as inhibitors;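 further: the enzyme is Sfp with the accession as filed and its product quenches rhodamine fluorescence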
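After 15 min at room temperature with compound, 15 nM Sfp received 5 uM rhodamine-CoA plus 12.5 uM BHQ-2-ybbR (50 mM Hepes pH 7.6, 10 mM MgCl2). Rate came from the fluorescence difference over 30 min, ex 525/em 598 nm.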
JMJD2A Tudor: blocks the human JMJD2A Tudor domain; AID 504339; AlphaScreen JMJD2A-Tudor / H3K4me3 peptide binding; 390,000 compounds, 4.4% hits; Potency, µM (series often up to 114 µM), most hits filed as inhibitors; O75164; further: nearly all actives have a fitted effect of over 50% in size
Target sequence (O75164 whole entry, looked up, the tested form may be a part): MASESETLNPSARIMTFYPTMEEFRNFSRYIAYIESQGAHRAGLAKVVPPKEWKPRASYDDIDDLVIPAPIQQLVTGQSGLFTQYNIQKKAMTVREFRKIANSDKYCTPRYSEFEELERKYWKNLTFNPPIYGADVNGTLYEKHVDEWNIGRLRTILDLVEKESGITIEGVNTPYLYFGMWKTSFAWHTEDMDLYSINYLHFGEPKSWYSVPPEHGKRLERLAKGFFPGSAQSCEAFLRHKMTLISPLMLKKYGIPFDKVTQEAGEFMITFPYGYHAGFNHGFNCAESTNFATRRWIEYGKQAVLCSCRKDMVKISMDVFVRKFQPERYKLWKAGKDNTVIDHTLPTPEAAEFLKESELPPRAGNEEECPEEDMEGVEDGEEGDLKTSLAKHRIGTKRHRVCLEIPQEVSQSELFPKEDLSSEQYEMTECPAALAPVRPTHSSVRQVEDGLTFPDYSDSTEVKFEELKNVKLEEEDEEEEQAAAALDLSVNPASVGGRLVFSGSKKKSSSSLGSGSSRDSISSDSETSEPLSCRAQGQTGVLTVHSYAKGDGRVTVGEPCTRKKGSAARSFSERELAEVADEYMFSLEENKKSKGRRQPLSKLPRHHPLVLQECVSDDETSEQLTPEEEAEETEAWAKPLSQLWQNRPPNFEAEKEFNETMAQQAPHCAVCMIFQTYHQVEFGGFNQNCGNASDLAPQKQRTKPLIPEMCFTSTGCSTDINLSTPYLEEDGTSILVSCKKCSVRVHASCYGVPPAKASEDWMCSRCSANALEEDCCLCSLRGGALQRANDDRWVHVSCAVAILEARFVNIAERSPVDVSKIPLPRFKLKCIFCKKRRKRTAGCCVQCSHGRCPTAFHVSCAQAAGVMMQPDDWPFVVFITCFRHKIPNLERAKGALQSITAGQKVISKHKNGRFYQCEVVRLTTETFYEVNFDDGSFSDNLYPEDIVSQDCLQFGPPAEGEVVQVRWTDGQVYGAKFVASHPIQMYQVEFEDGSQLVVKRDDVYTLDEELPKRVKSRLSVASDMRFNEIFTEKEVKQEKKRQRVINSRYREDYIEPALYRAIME
Each line names hits and unclear results; the compound was inactive in the other large screens. The list is not random: actives were taken first. Their share in the collection is about 12%. The call rests on the fitted dose curve; in most records, active means well fitted curve in the direction sought with a large enough effect; inconclusive means small, poorly fitted or top-dose-only effect, or another doubt; inactive means no such curve, though single readings can be large; an effect the other way counts as inactive or inconclusive.

S=c1[nH]nc(-c2ccc(Cl)cc2)n1-c1cccnc1	G9a inh 10µM, JMJD2A Tudor 8.9µM
CCCOc1ccc(C(=O)Nc2ccccc2[N+](=O)[O-])cc1	HP1b chromo inh inconclusive, JMJD2A Tudor 56.2µM (no result: G9a inh, BAZ2B block, L3MBTL1 inh, Sfp PPTase inh)
Clc1ccc2c(N/N=C/c3ccc(Br)cc3)ccnc2c1	G9a inh inconclusive, Sfp PPTase inh inconclusive
Cc1noc(NS(=O)(=O)c2ccc(N/C=C\C(=O)c3ccc(F)cc3)cc2)c1C	BAZ2B block inconclusive (no result: G9a inh)
O=C1c2ccccc2C(=O)c2c1cccc2N1CCCC1	G9a inh 3.98µM, HP1b chromo inh inconclusive, BAZ2B block 5.01µM, L3MBTL1 inh 8.91µM, JMJD2A Tudor 5.01µM
O=C(Nc1nc(-c2ccccn2)cs1)c1ccc2c(c1)OCCO2	BAZ2B block 22µM, JMJD2A Tudor 56µM
CC1(C)CC(=O)C(Sc2nnc(-c3ccc(O)cc3)n2CC2CCCO2)C(=O)C1 (configuration not stated)	G9a inh 28.2µM, BAZ2B block inconclusive, Sfp PPTase inh 44.7µM
Cc1cccc(NC2=C/C(=N/S(=O)(=O)c3cccs3)c3ccccc3C2=O)c1	G9a inh inconclusive, HP1b chromo inh inconclusive, BAZ2B block 2.5µM, L3MBTL1 inh 1.6µM, Sfp PPTase inh inconclusive, JMJD2A Tudor 5.6µM
CC(=O)c1sc(NC(C)c2ccccc2)nc1C (configuration not stated)	none (no result: L3MBTL1 inh)
CCOc1cc(C2C(C(=O)N3CCOCC3)=C(C)NC3=C2C(=O)CCC3)ccc1O (configuration not stated)	none (no result: L3MBTL1 inh)
COCCNC(=O)CCc1ccc(S(=O)(=O)Nc2ccc(C)cc2)cc1	Sfp PPTase inh 79.4µM (no result: L3MBTL1 inh)
O=C(C(=S)N1CCOCC1)c1c[nH]c2ccccc12	BAZ2B block inconclusive, Sfp PPTase inh 11.2µM
CN(C)S(=O)(=O)c1ccc(NC(=S)NC(=O)c2cccs2)cc1	Sfp PPTase inh 32µM
COc1cc(C(=O)N2CCN(Cc3ccc4c(c3)OCO4)CC2)cc(OC)c1OC	G9a inh 20µM, HP1b chromo inh inconclusive, BAZ2B block 79.4µM, JMJD2A Tudor 0.891µM
CCN(CC)S(=O)(=O)c1ccc(NCC2COc3ccccc3O2)c([N+](=O)[O-])c1 (configuration not stated)	G9a inh inconclusive, HP1b chromo inh inconclusive, BAZ2B block inconclusive, JMJD2A Tudor inconclusive
Cc1ccc(Cn2c(SCC(=O)N/N=C/c3ccc(C)o3)nc3ccccc32)cc1	G9a inh inconclusive, HP1b chromo inh inconclusive, BAZ2B block inconclusive, Sfp PPTase inh 56µM (no result: L3MBTL1 inh)
Cc1nc(-c2ccc(O)c(O)c2)cs1	G9a inh 1.41µM, HP1b chromo inh inconclusive, Sfp PPTase inh 56.2µM, JMJD2A Tudor 3.98µM (no result: L3MBTL1 inh)
Cc1ccccc1N(Cc1cc(=O)[nH]c2ccccc12)C(=O)C(C)C	G9a inh 79µM (no result: L3MBTL1 inh)
O=C(OCc1cc(=O)n2nc(-c3cccs3)sc2n1)c1ccccc1Cl	none (no result: L3MBTL1 inh, Sfp PPTase inh)
Cc1cccn2c(=S)[nH]nc12	HP1b chromo inh 71µM, JMJD2A Tudor 2.8µM (no result: G9a inh, BAZ2B block, L3MBTL1 inh, Sfp PPTase inh)
CCOc1ccc(Nc2c(S(=O)(=O)c3ccc(C)cc3)cnc3cc(OC)c(OC)cc23)cc1	none (no result: L3MBTL1 inh, Sfp PPTase inh)
COc1ccc(-n2c(Cc3cc(=O)[nH]c(=O)[nH]3)nnc2SCC(=O)NC2CCCC2)cc1	G9a inh inconclusive
CCCCNC(=O)c1ccc2c(c1)N(Cc1ccc(F)cc1)C(=O)c1ccccc1S2=O (configuration not stated)	none (no result: L3MBTL1 inh, Sfp PPTase inh)
COc1ccc(Cc2c(C)nn(-c3nc(C)c(C(=O)Nc4cccc(C(C)=O)c4)s3)c2C)cc1	none (no result: L3MBTL1 inh, Sfp PPTase inh)
CC(C)C(N)C(=O)O (configuration not stated)	Sfp PPTase inh inconclusive (no result: HP1b chromo inh, BAZ2B block, L3MBTL1 inh, JMJD2A Tudor)
C/C=C/C=C/C(=O)Nc1cccc(C2=NOC3(C2)C[C@H](C(N)=O)N(C(=O)CC(c2ccccc2)c2ccccc2)C3)c1 (some centres not stated)	BAZ2B block inconclusive, Sfp PPTase inh 39.8µM (no result: HP1b chromo inh, L3MBTL1 inh, JMJD2A Tudor)
O=C(Nc1cccc(S(=O)(=O)N2CCCCC2)c1)c1ccc2ncsc2c1	G9a inh inconclusive, BAZ2B block 56µM, JMJD2A Tudor 28µM (no result: L3MBTL1 inh)
Nn1cnnc1N/N=C/c1ccc(Cl)cc1Cl	BAZ2B block inconclusive, Sfp PPTase inh 56µM (no result: L3MBTL1 inh)
CCC(=O)Nc1nnc(-c2ccc(OC)cc2)o1	BAZ2B block inconclusive (no result: L3MBTL1 inh)
CC(=O)n1c(-c2ccccc2)c(CO)c2ccccc21	none
CC#CCN1c2ccccc2[C@]23C[C@@H](C(=O)OC)N(S(=O)(=O)c4ccc(C#N)cc4)C2=NC(C(=O)OC)=C(C(=O)OC)[C@H]13	none (no result: G9a inh, HP1b chromo inh, BAZ2B block, L3MBTL1 inh, JMJD2A Tudor)
COC1(NC(=O)c2ccccc2)C(C)=CC(=O)C=C1C	G9a inh 45µM, HP1b chromo inh inconclusive (no result: L3MBTL1 inh)
COC(=O)c1ccc(Sc2ccccc2NS(=O)(=O)c2ccc(OC)cc2)nc1	none
CCOC(=O)c1c(C)oc2c1c(CN1CCN(CCO)CC1)c(O)c1ccccc12	G9a inh 1.4µM, HP1b chromo inh inconclusive, Sfp PPTase inh inconclusive, JMJD2A Tudor inconclusive (no result: BAZ2B block, L3MBTL1 inh)
Cc1ccc2c(c1)C(c1ccccc1)N(C(=O)c1ccc(Br)o1)CC(=O)N2 (configuration not stated)	G9a inh 40µM, BAZ2B block inconclusive, JMJD2A Tudor inconclusive (no result: L3MBTL1 inh)
CC(C)(CS)C(=O)N1CCC[C@H]1C(=O)O	G9a inh 4.5µM, Sfp PPTase inh 22µM (no result: HP1b chromo inh, BAZ2B block, L3MBTL1 inh, JMJD2A Tudor)
O=C(COc1ccc(Br)cc1Cl)NCCCN1CCOCC1	none (no result: L3MBTL1 inh)
CCOc1ccc(OCC)c(NC(=O)C2C3C=CC(O3)C2C(=O)NCc2ccco2)c1 (configuration not stated)	G9a inh 50.1µM, BAZ2B block inconclusive, JMJD2A Tudor inconclusive
C/C=C/C=C\C(=O)Nc1cccc(C2=NOC3(C2)C[C@H](C(N)=O)N(C(=O)/C=C/C)C3)c1 (some centres not stated)	G9a inh inconclusive, HP1b chromo inh inconclusive, Sfp PPTase inh 22.4µM, JMJD2A Tudor 79.4µM (no result: L3MBTL1 inh)
Cc1cc(=O)[nH]c(NCCO)n1	none
COc1cc(Nc2ncc3c(n2)CCN(Cc2cccc(C)c2)C3)cc(OC)c1	BAZ2B block inconclusive, JMJD2A Tudor inconclusive (no result: L3MBTL1 inh, Sfp PPTase inh)
